Where “and” joins values, the source holds several entries; their conditions need not be identical. Identical values can stand only once. Counter-ions that a name gives are not always drawn. ± gives the uncertainty stated by the source.
The compounds below were run on U87 (assay: cell viability relative to vehicle control; higher = less growth inhibition (less active)). Details: 10 µM; 72 h.
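Further: viable cell number estimated from Alamar Blue fluorescence read at 560/90, part of a single-dose primary screen of an FDA-approved drug library.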

SMILES | cell viability
O=c1c(O[C@@H]2O[C@H](CO)[C@@H](O)[C@H](O)[C@H]2O)c(-c2ccc(O)c(O)c2)oc2cc(O)cc(O)c12 [Isoquercitrin] | 104 ± 1.7%
CC(C)(O)c1ccccc1CC[C@@H](SCC1(CC(=O)O)CC1)c1cccc(/C=C/c2ccc3ccc(Cl)cc3n2)c1 | 101.8 ± 0.94%
Cc1ccc(O)c([C@H](CCN(C(C)C)C(C)C)c2ccccc2)c1 | 103.8 ± 0.47%
CC1CNc2c(cccc2S(=O)(=O)N[C@@H](CCCNC(=N)N)C(=O)N2CC[C@@H](C)C[C@@H]2C(=O)O)C1 (some centres undefined) | 105 ± 2.8%
CN1CCN(CCCN2c3ccccc3Sc3ccc(Cl)cc32)CC1 | 95.9 ± 7%
COC1=C(OC)C(=O)C(CCCCCCCCCCO)=C(C)C1=O | 93.41 ± 0.38%
C[C@@H](c1ncncc1F)[C@](O)(Cn1cncn1)c1ccc(F)cc1F | 106 ± 1.7%
Cc1occc(=O)c1O | 106 ± 1.4%
Cc1c2oc3c(C)ccc(C(=O)N[C@@H]4C(=O)N[C@H](C(C)C)C(=O)N5CCC[C@H]5C(=O)N(C)CC(=O)N(C)[C@@H](C(C)C)C(=O)O[C@@H]4C)c3nc-2c(C(=O)N[C@@H]2C(=O)N[C@H](C(C)C)C(=O)N3CCC[C@H]3C(=O)N(C)CC(=O)N(C)[C@@H](C(C)C)C(=O)O[C@@H]2C)c(N)c1=O | 16.2 ± 2.6%
Cc1ncc([N+](=O)[O-])n1CC(O)CCl (centres undefined) | 91.08 ± 0.44%
C[C@H]1[C@H](OC(=O)CCC(=O)O)O[C@@H]2O[C@@]3(C)CC[C@H]4[C@H](C)CC[C@@H]1[C@@]24OO3 | 98.9 ± 1.1%
C[C@H](N[C@@H](CCc1ccccc1)C(=O)O)C(=O)N1CCC[C@H]1C(=O)O | 98.3 ± 1.7%
COc1ccccc1OCC(O)CN1CCN(CC(=O)Nc2c(C)cccc2C)CC1 (centres undefined) [Ranolazine dihydrochloride] | 102.8 ± 0.94%
CCCCN1CCCC1CNC(=O)c1cc(C#N)c2ccccc2c1OC (centres undefined) [Nafadotride] | 102 ± 1.5%
CN(C)CCC(c1ccc(Cl)cc1)c1ccccn1 (centres undefined) [Chlorpheniramine] | 109 ± 2.8%
Cc1ccnc2c1NC(=O)c1cccnc1N2C1CC1 [Viramune] | 107 ± 3.4%
COc1ccc2cc([C@H](C)C(=O)O)ccc2c1 | 106 ± 1.4%
CCCCc1nc(Cl)c(CO)n1Cc1ccc(-c2ccccc2-c2nnn[nH]2)cc1 [LOSARTAN Potassium] | 107 ± 1.9%
C[C@H]1O[C@H](O[C@H]2[C@H](O)[C@@H](O)[C@@H](O[C@H]3[C@H](O)[C@@H](O)C(O)O[C@@H]3CO)O[C@@H]2CO)[C@H](O)[C@@H](O)[C@@H]1N[C@H]1C=C(CO)[C@@H](O)[C@H](O)[C@H]1O (some centres undefined) | 102.6 ± 0.92%
O=c1[nH]cnc2c1ncn2[C@H]1CC[C@@H](CO)O1 | 105 ± 2.5%

SMILES | cell viability
CN(CCOc1ccc(CC2SC(=O)NC2=O)cc1)c1ccccn1 (centres undefined) | 100% and 110%
CC1(C)S[C@@H]2[C@H](/N=C/N3CCCCCC3)C(=O)N2[C@H]1C(=O)O | 104 ± 2.1%
O=C1c2c(O)cc(O)cc2O[C@H](c2ccc(O)c(O)c2)[C@H]1O (racemic) | 85.3 ± 2.2%
O=C1N(c2ccccc2)c2ccccc2C1(Cc1ccncc1)Cc1ccncc1 | 106 ± 2.1%
CC(C)c1nc(CN(C)C(=O)N[C@H](C(=O)N[C@@H](Cc2ccccc2)C[C@H](O)[C@H](Cc2ccccc2)NC(=O)OCc2cncs2)C(C)C)cs1 | 102 ± 3%
CN(C)CCOc1ccc(/C(=C(/CCCl)c2ccccc2)c2ccccc2)cc1 | 106 ± 1.8%
COc1cc(C(=O)NC2CCCNC2)cc(OC)c1OC (centres undefined) | 101 ± 4.2%
CCc1nn(CCCN2CCN(c3cccc(Cl)c3)CC2)c(=O)n1CCOc1ccccc1 [Nefazodone] | 100.5 ± 0.27%
CN(C)CCc1c[nH]c2ccc(Cn3cncn3)cc12 | 101 ± 4.5%
C=CC1=C(C(=O)O)N2C(=O)[C@@H](NC(=O)/C(=N\O)c3csc(N)n3)[C@H]2SC1 | 107 ± 1.5%
CN(Cc1cnc2nc(N)nc(N)c2n1)c1ccc(C(=O)N[C@@H](CCC(=O)O)C(=O)O)cc1 | 72.9 ± 0.73%
O=c1n(CCCN2CCN(c3cccc(Cl)c3)CC2)nc2ccccn12 | 101 ± 1.3%
OCCOCCN1CCN(C2=Nc3ccccc3Sc3ccccc32)CC1 | 99.6 ± 2.8%
OCc1cccnc1 | 108 ± 1.5%
CCN1CC(CCN2CCOCC2)C(c2ccccc2)(c2ccccc2)C1=O (centres undefined) | 104 ± 1.3%
COc1ccc(CN2CCN(C(c3ccc(F)cc3)c3ccc(F)cc3)CC2)c(OC)c1OC | 69.3 ± 8.6%
COc1cc(-c2ccc(=O)[nH]n2)ccc1OC(F)F | 111 ± 3.7%
Cn1nnc2c(C(N)=O)ncn2c1=O | 106 ± 1.3%
Cc1cccc(CCN2CCC(C(=O)c3ccc(NS(C)(=O)=O)cc3)CC2)n1 | 102.6 ± 0.96%

Source: the supplement of paper PMC3898565
